Screen size: about 1,300 compounds; about 10 (0.8%) were called active. The sample as a whole holds a higher share of actives than the screen did. Unmarked numbers belong to inactive results. How the calls were made is not given here.

In the assay the target is Chaperone protein DnaK (Escherichia coli (strain K12)) (UniProt P0A6Y8). Briefly: blockers of bacterial DnaK function – luminescence, E. coli K12, primary screen (AID 547).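 Further: tested at 10 µM.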 The conditions noted are these: DnaK chaperone assay, luminescence read-out; stronger effect = lower value.
For `CCCN(CCC)CCc1ccc(O)c(O)c1`, the luminescence is 2.6e+06 cps.

With `CN(N=O)c1cc(O)ccc1O`, the luminescence is 2.3e+06 cps. The result for `CN(N=O)c1ccc(O)c(O)c1` reads 951000 cps (active); that for `N[C@@H](CCl)C(=O)O`, 2.4e+06 cps.

For `NC(Cc1cc(O)c(O)cc1O)C(=O)O` (stereo not given), the luminescence is 1.2e+06 cps (active). Turning to `CCN(CCCl)Cc1ccccc1Br`, the luminescence was 2.7e+06 cps.

Consider `C[N+](C)(C)CC(=O)O`, for which the luminescence is 2.7e+06 cps. Take `Oc1ccc2c3c1O[C@H]1c4[nH]c5ccccc5c4C[C@@]4(O)C(C2)N(CC2CC2)CCC314` (stereo not given in full): the luminescence was 2.5e+06 cps. Consider `NC(Cc1ccc(N(CCCl)CCCl)cc1)C(=O)O` (stereo not given), for which the luminescence is 2.5e+06 cps. The result for `C[C@]12CC[C@H]3[C@@H](CCC4C[C@H](O)CC[C@@]43C)[C@@H]1CC[C@@H]2O` (stereo not given in full) reads 2.6e+06 cps.
